This note sets out measurements from PubChem BioAssay (Tox21).

Experiment [1] is described as follows: qHTS assay to identify aromatase inhibitors - cell viability counter screen (AID 743084).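 Also: cells stimulated with testosterone during compound exposure; nearly all actives have a fitted effect of over 55% in size.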 Also: potency is read from the fitted curve at half-maximal effect. To be noted: MCF-7 aro ERE viability, CellTiter-Fluor, 24 h; series mostly up to 70.3 µM.
Experiment [2] addresses Aryl hydrocarbon receptor (Homo sapiens) (UniProt P35869). In words: qHTS assay to identify small molecule that activate the aryl hydrocarbon receptor (AhR) signaling pathway (AID 743085). Also: nearly all actives have a fitted effect of over 15% in size. Also: potency is read from the fitted curve at half-maximal effect.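 As to activation: HG2L7.5c1 human HepG2 liver cells with stably integrated DRE-driven firefly reporter.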 Particulars: HepG2 AhR-luc (HG2L7.5c1), luciferase, 24 h; series mostly up to 70.3 µM. The essentials:
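HepG2 cells (HG2L7.5c1) stably carrying a firefly luciferase reporter driven by 20 dioxin responsive elements were exposed to compound for 24 h at 37C after a 5 h settling period; luminescence rise (ONE-Glo) indicated activation.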

The nature of experiment [3]: qHTS assay to identify small molecule that activate the aryl hydrocarbon receptor (AhR) signaling pathway - cell viability counter screen (AID 743086). Also: nearly all actives have a fitted effect of over 45% in size. Also: potency is read from the fitted curve at half-maximal effect. To be noted: HepG2-AhR-luc viability, CellTiter-Fluor, 24 h; series mostly up to 70.3 µM. In a few lines:
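HepG2-AhR-luc (HG2L7.5c1) cells, 4000/well, treated 24 h at 37 C with compound; viability measured as CellTiter-Fluor fluorescence after 30 min in the same wells as the luciferase read.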

Experiment [4] deals with Peroxisome proliferator-activated receptor gamma (Homo sapiens) (UniProt P37231). Nature of the experiment: qHTS assay to identify small molecule agonists of the peroxisome proliferator-activated receptor gamma (PPARg) signaling pathway (AID 743094; active = well fitted activation curve with a large enough effect in the signal ratio in the repeat runs, not every such curve was filed as active; the % refers to the signal ratio). Particulars: HEK293H PPARg-UAS-bla, beta-lactamase FRET ratio, 17 h; series mostly up to 57 µM. The essentials:
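HEK293H PPARg-bla cells, 5 h settle at 37C/5% CO2; compound (DMSO) 17 h, 37C; B/G FRET substrate 1 h RT; fluorescence intensity read-out. qHTS format.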

Experiment [5] in a line: qHTS assay to identify small molecule phospholipidosis (PLD) inducers (AID 1259344; active = well fitted curve in the direction sought with a large enough effect; an effect the other way counts as inactive or inconclusive). Particulars: HepG2 phospholipidosis, LipidTOX Red imaging, 24 h; series mostly up to 38.3 µM. The essentials:
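Image-based: LipidTOX Red pit count/intensity per well and per cell; HepG2, 24 h compound at 37 C, PFA fixation, Hoechst counterstain.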

For experiment [6], the target named is Nuclear receptor subfamily 1 group I member 2 (Rattus norvegicus) (UniProt Q9R1A7). In words: Rat pregnane X receptor (rPXR) activation by small molecules, qHTS assay (AID 1346983). Also: nearly all actives have a fitted effect of over 20% in size. Particulars: rPXR luciferase reporter cells, One-Glo luminescence, 24 h; max activation: stronger effect = higher value. The essentials:
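Cell-based rPXR activation assay: rPXR cells, 2,000 per well, rested 5hr at 37 C, then exposed to compounds in DMSO for 24 hr at 37 C. Luciferase activity read by One-Glo luminescence after 30 min at room temperature.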

Experiment [7] concerns the target Nuclear receptor subfamily 1 group I member 2 (Homo sapiens) (UniProt O75469). In words: CYP3A4 induction through human pregnane X receptor (PXR) by small molecules, qHTS assay (AID 1346984). Also: nearly all actives have a fitted effect of over 40% in size. Also: potency is read from the fitted curve at half-maximal effect. To be noted: DPX-2 HepG2 PXR, CYP3A4-luciferin luminescence, 24 h; series mostly up to 46.1 µM. The essentials: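 HepG2-derived DPX-2 line carrying PXR plus a CYP3A4-promoter luciferase reporter; cells plated 5 hr, compound-exposed 24 hr at 37C. CYP3A4 activity probed with 3uM (final) Luciferin-IPA for 3hr, then luciferase read after One-Glo.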

The target is the same in experiment [8]. In words: Human pregnane X receptor (PXR) activation by small molecules, qHTS assay (AID 1346985). Also: nearly all actives have a fitted effect of over 40% in size. Also: potency is read from the fitted curve at half-maximal effect. Particulars: DPX-2 HepG2 CYP3A4-luciferase, 24 h; series mostly up to 38.3 µM. In a few lines:
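DPX-2 cells (HepG2 co-transfected with a PXR response element and a CYP3A4-promoter luciferase construct) were seeded at 2,000 per well, rested 5 hr at 37C, then exposed to DMSO-dissolved compounds for 24 hr. Activation was read as luciferase luminescence.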

Molecules are shown by their SMILES. Inconclusive results are not listed. Unmarked numbers belong to inactive results. The source made the active and inactive calls. Unless noted, calls follow the shape of the dose curve; as a rule, active = well fitted curve in the direction sought with a large enough effect in the repeat runs; inconclusive = weak or mixed curves; inactive = no such curve, though single readings can be large; an effect the other way counts as inactive or inconclusive.
% is scaled to controls: 0 for no effect and ±100 for the full control effect.

Sequence of Nuclear receptor subfamily 1 group I member 2 (Rattus norvegicus) (Q9R1A7 whole entry, looked up): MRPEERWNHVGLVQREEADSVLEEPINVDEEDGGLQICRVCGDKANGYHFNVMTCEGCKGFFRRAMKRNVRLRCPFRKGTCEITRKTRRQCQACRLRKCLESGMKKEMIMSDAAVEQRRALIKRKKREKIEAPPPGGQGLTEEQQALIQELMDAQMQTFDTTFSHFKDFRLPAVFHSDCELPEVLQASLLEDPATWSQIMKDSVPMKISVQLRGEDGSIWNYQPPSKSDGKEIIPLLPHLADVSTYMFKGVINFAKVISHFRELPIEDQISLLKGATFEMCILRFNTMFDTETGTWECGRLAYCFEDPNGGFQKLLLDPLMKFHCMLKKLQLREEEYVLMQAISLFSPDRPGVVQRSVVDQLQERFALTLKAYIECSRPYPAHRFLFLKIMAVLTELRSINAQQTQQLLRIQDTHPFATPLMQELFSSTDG
Sequence of Aryl hydrocarbon receptor (Homo sapiens) (P35869 whole entry, looked up): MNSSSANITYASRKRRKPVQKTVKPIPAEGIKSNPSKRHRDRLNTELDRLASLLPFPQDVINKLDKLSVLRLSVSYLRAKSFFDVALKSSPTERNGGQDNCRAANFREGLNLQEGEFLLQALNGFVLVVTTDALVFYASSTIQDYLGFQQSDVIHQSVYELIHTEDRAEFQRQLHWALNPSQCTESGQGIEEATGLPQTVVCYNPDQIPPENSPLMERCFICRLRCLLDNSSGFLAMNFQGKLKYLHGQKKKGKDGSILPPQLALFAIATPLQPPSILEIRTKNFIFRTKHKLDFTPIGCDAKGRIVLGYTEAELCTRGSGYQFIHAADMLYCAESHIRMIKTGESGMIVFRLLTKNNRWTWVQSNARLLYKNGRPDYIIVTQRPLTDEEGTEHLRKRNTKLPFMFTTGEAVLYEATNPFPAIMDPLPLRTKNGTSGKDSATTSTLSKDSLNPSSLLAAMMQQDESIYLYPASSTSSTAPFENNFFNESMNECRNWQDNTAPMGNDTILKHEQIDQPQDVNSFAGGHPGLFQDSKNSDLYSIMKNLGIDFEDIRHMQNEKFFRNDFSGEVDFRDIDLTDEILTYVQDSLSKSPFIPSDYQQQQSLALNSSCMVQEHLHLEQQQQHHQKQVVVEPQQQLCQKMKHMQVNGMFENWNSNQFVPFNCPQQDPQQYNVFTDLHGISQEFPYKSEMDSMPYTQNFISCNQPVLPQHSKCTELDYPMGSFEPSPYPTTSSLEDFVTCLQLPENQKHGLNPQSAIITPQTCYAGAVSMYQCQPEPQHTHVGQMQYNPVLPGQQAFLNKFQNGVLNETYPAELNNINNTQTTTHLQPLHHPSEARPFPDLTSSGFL
Sequence of Peroxisome proliferator-activated receptor gamma (Homo sapiens) (P37231 whole entry, looked up): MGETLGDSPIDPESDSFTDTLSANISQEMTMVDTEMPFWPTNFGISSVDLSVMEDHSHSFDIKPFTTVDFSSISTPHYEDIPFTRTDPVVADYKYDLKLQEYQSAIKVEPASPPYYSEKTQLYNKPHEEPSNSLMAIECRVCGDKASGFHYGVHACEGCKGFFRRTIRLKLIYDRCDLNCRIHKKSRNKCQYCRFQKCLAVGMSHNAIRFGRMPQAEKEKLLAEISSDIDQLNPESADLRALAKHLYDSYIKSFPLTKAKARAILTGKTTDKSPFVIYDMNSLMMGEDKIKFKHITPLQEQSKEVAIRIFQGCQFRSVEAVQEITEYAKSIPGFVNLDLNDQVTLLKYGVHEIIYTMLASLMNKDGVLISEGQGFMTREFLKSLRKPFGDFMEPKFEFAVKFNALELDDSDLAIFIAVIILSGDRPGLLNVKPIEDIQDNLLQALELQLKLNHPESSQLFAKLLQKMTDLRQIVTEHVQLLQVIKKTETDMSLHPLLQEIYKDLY

For `O=C(O)c1cc(N=Nc2ccc(O)c(C(=O)O)c2)ccc1O`, the Potency entry in experiment [1], in experiment [2], in experiment [3], in experiment [4], in experiment [5] and in experiment [7] was “inactive” in each case. Also, the Potency entry in experiment [8] is “inactive”. Further, in experiment [6], the max activation was -4.04%.
`CN(C)c1ccc(C(=C2C=CC(=[N+](C)C)C=C2)c2c(O)c(S(=O)(=O)[O-])cc3cc(S(=O)(=O)O)ccc23)cc1`: the Potency in experiment [1] was 29.8 µM (active); in experiment [3], 26.6 µM (active). Moreover, the Potency result in experiment [2], in experiment [4], in experiment [5], in experiment [7] and in experiment [8] was “inactive” in each case. Moreover, the max activation in experiment [6] was -15.3%.
Regarding `CC(=O)Oc1c(C)cc(OCC(O)CNC(C)C)c(C)c1C` (stereo unspecified), the Potency result in experiment [1], in experiment [2], in experiment [3], in experiment [4], in experiment [5] and in experiment [7] was “inactive” in each case. Besides, the Potency entry in experiment [8] was “inactive”. For the same molecule, the max activation in experiment [6] was -4.59%.
On to `NC(=O)OCC(O)COc1ccc(Cl)cc1` (stereo unspecified), for which the Potency entry in experiment [1], in experiment [2], in experiment [3], in experiment [4], in experiment [5] and in experiment [7] was “inactive” each time. For the same molecule, the Potency entry in experiment [8] is “inactive”. Besides, the max activation in experiment [6] was 0.928%.
Take `CO[C@H]1C[C@@H]2CC[C@@H](C)[C@@](O)(O2)C(=O)C(=O)N2CCCC[C@H]2C(=O)O[C@H]([C@H](C)C[C@@H]2CC[C@@H](OC(=O)C(C)(CO)CO)[C@H](OC)C2)CC(=O)[C@H](C)/C=C(\C)[C@@H](O)[C@@H](OC)C(=O)[C@H](C)C[C@H](C)/C=C/C=C/C=C/1C`: the Potency result in experiment [1], in experiment [2], in experiment [3], in experiment [4], in experiment [5] and in experiment [7] was “inactive” each time. In addition, the Potency result in experiment [8] is “inactive”. Also, the max activation in experiment [6] is 0.976%.
With `CC1=C(/C=C/C(C)=C/C=C/C(C)=C/C=C/C=C(C)/C=C/C=C(C)/C=C/C2=C(C)C(=O)CCC2(C)C)C(C)(C)CCC1=O`, the Potency entry in experiment [1], in experiment [2], in experiment [3], in experiment [4], in experiment [5] and in experiment [7] was “inactive” each time. In experiment [8], the Potency result is “inactive”. Moreover, in experiment [6], the max activation was -3.2%.
As for `CCCCC(C)(O)C/C=C/[C@H]1[C@H](O)CC(=O)[C@@H]1CCCCCCC(=O)OC` (stereo partly specified), the Potency result in experiment [1], in experiment [2], in experiment [3], in experiment [4], in experiment [5] and in experiment [7] was “inactive” in each case. In addition, the Potency entry in experiment [8] is “inactive”. Moreover, the max activation in experiment [6] is -4.82%.
Consider `COC(=O)CC[C@H](N)C(=O)O`, for which the Potency entry in experiment [1], in experiment [2], in experiment [3], in experiment [4], in experiment [5] and in experiment [7] was “inactive” throughout. Besides, the Potency entry in experiment [8] is “inactive”. The max activation in experiment [6] is -5.81%.
Regarding `O=C1CCC(=O)N1CO`, the Potency result in experiment [1], in experiment [2], in experiment [3], in experiment [4], in experiment [5] and in experiment [7] was “inactive” throughout. For the same molecule, in experiment [8], the Potency entry is “inactive”. Moreover, the max activation in experiment [6] is -2.21%.
As for `CN1c2c(nc(N)[nH]c2=O)NCC1CNc1ccc(C(=O)NC(CCC(=O)O)C(=O)O)cc1` (stereo unspecified), the Potency result in experiment [1], in experiment [2], in experiment [3], in experiment [4], in experiment [5] and in experiment [7] was “inactive” in each case. Besides, the Potency result in experiment [8] is “inactive”. For the same molecule, in experiment [6], the max activation is -0.71%.
With `CCCOc1cc(N)ccc1C(=O)OCCN(CC)CC`, the Potency result in experiment [1], in experiment [2], in experiment [3], in experiment [4], in experiment [5] and in experiment [7] was “inactive” in each case. Also, the Potency entry in experiment [8] is “inactive”. Further, the max activation in experiment [6] is 2.87%.
For the molecule `CCCc1nc(C(C)(C)O)c(C(=O)OCc2oc(=O)oc2C)n1Cc1ccc(-c2ccccc2-c2nn[nH]n2)cc1`, the Potency result in experiment [1], in experiment [2], in experiment [3], in experiment [4], in experiment [5] and in experiment [7] was “inactive” in each case. Further, in experiment [8], the Potency entry was “inactive”. Moreover, the max activation in experiment [6] is -4.8%.
As for `CC(C)(S)[C@@H](N)C(=O)O`, the Potency result in experiment [1], in experiment [2], in experiment [3], in experiment [4], in experiment [5] and in experiment [7] was “inactive” throughout. In addition, the Potency entry in experiment [8] was “inactive”. Moreover, the max activation in experiment [6] is -3.13%.
For the molecule `CCCCC[C@H](O)/C=C/[C@@H]1[C@H]2C/C(=C/CCCC(=O)O)O[C@H]2C[C@H]1O`, the Potency result in experiment [1], in experiment [2], in experiment [3], in experiment [4], in experiment [5] and in experiment [7] was “inactive” throughout. Besides, the Potency result in experiment [8] was “inactive”. Also, the max activation in experiment [6] was -0.736%.
`COc1ccccc1N1CCN(CCCC(=O)c2ccc(F)cc2)CC1`: the Potency result in experiment [1], in experiment [3], in experiment [4] and in experiment [5] was “inactive” each time. Further, the Potency is 10.6 µM (active) in experiment [2], 6.31 µM (active) in experiment [7] and 7.94 µM (active) in experiment [8]. Also, in experiment [6], the max activation is 8.11%.
As to `CC(=O)N(CC(C)C(=O)O)c1c(I)cc(I)c(N)c1I` (stereo unspecified), the Potency result in experiment [1], in experiment [2], in experiment [3], in experiment [4], in experiment [5] and in experiment [7] was “inactive” each time. Besides, in experiment [8], the Potency result is “inactive”. Besides, the max activation in experiment [6] is -1.91%.
For `O=C(NNCNNC(=O)c1ccncc1)c1ccncc1`, the Potency entry in experiment [1], in experiment [3], in experiment [4], in experiment [5], in experiment [7] and in experiment [8] was “inactive” in each case. Also, the Potency in experiment [2] is 4.73 µM (active). Besides, the max activation in experiment [6] was -3.41%.
